Experiment [1] has as its target T1, Aspartate--tRNA(Asp/Asn) ligase (Mycobacterium tuberculosis (strain ATCC 25618 / H37Rv)) (UniProt P9WFW3). Note: in the data most compounds retested in dose-response had high values.
T1 sequence (whole entry): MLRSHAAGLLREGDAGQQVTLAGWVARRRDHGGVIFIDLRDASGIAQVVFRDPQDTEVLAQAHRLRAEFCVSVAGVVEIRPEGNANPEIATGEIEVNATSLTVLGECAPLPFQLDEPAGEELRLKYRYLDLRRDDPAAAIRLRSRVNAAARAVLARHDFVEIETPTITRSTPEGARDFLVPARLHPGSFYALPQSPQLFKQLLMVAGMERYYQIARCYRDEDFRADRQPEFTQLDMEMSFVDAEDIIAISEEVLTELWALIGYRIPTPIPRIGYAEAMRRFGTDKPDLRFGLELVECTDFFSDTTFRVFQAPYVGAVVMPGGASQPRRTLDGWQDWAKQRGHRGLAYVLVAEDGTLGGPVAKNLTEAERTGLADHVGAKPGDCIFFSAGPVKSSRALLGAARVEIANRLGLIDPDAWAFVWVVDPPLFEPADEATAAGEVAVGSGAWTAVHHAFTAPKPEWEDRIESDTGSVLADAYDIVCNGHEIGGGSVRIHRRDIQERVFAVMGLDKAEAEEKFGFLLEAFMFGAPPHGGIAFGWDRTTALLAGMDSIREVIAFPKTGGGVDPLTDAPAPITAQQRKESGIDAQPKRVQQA
Description: Assay for Asp RNA synthetase-1 from Mycobacterium tuberculosis. It is filed as functional. More on the design: scale not given: direction of the effect not stated beside the values. Conditions: 30 µM.

The target of experiment [2] is Shiga toxin 2 (Escherichia coli O157:H7) (UniProt P09385+P09386). Put plainly: E. coli 0.157:H7 Shiga Toxin SOP - stx2 screening assay. More on the design: scale not given: direction of the effect not stated beside the values. Conditions: 30 µM. The format is functional.

Turning to `CN1CCN(Cc2cscn2)CC(C(=O)N(C)C)C1` (configuration not stated), the values for the Percent Effect in experiment [1] and in experiment [2] were -6.57% and -14.6%, respectively.
`Cc1cc(NC(=O)CN2CCn3c(nnc3C3CC3)C2)n(C)n1`: the Percent Effect in experiment [1] was -5.68%; in experiment [2], 19.6%.
On the same counts, the results for `CN(Cc1ccco1)Cc1ccccc1CNC(=O)c1ccc[nH]1` are 0.725% and 26.7%.
On the same counts, the results for `Cc1cccc(C)c1OCCC(=O)N1CCC(c2nncn2C)CC1` are -2.43% and -9.22%.
For `CC(C)C(=O)NCCCn1ncc2c(Cl)cccc21`, the Percent Effect in experiment [1] was 16.5%; in experiment [2] it was -6.02%.
Taken in the same sequence, the figures for `CN(C)Cc1cnc2n1CCN(Cc1ccsc1)CC2` were -5.79% and -3.72%.
As for `CN(Cc1ccncc1)CC(c1cccs1)N1CCOCC1` (configuration not stated), the Percent Effect in experiment [1] is -5.01%; in experiment [2], -26%.
On the same counts, the results for `Cc1cc(NC(=O)CN2CCc3cnc(C)nc3C2)on1` are -1.18% and -34.7%.
Taken in the same sequence, the figures for `CS(=O)(=O)c1ccc(CNC2CCCN(c3cccnn3)C2)cc1` (configuration not stated) were -4.64% and 4.3%.
On the same counts, the results for `CNC(=O)c1ccc(CN(C(=O)c2scnc2C)C2CC2)cc1` are -2.83% and -32.1%.
For the molecule `COCCO[C@H]1CCN(C(=O)C2CCOCC2)[C@H]1Cc1ccncc1`, the Percent Effect in experiment [1] is 4.84%; in experiment [2], -17.6%.
Turning to `Cc1nc(C(=O)N2CCCC(n3cncn3)C2)cs1` (configuration not stated), the Percent Effect was -3.48% in experiment [1] and 1.3% in experiment [2].
On the same counts, the results for `COCC(=O)N1CCCn2c(CN3CCCCC3)nnc2C1` are 1.5% and -19.1%.
For the molecule `CC(C)N(C)Cc1cnc2n1CCN(CCc1ccccc1)C2`, the Percent Effect in experiment [1] is 0.605%; in experiment [2] it was -27.2%.
With `Cc1ccc(CNC(=O)Nc2cc(C(F)(F)F)c[nH]c2=O)cn1`, the Percent Effect in experiment [1] was -6.46%; in experiment [2], 8.32%.
Turning to `CCOCCn1c(=O)[nH]c2cc(C(=O)N(C)Cc3nc(C)cs3)ccc21`, the Percent Effect in experiment [1] was 1.06%; in experiment [2] it was -4.35%.
Regarding `COCC1COCCC12CCN(CCc1ccccc1)CC2` (configuration not stated), the figures for the Percent Effect in experiment [1] and in experiment [2] were -6.15% and 2.07%, respectively.
In the case of `CN1CC(=O)N(c2cccc(F)c2)CC12CCN(Cc1cccnc1)C2` (configuration not stated), the Percent Effect in experiment [1] is 2.03%; in experiment [2], -14.7%.
On the same counts, the results for `Cc1cc2n(n1)CC(CNCc1ccnc(-n3ccnc3C)c1)CN2` (configuration not stated) are -2.39% and -3.5%.
`Cc1ccc(C(=O)N2CCCC(C(=O)N3CCCCC3)C2)c(O)c1` (configuration not stated): the Percent Effect is -0.062% in experiment [1] and 20.6% in experiment [2].
On the same counts, the results for `COc1ccc(NC(=O)c2ccc[nH]2)c(N2CCN(C(C)=O)CC2)n1` are 1.11% and 0.954%.
`COc1cc(C(=O)N(C2CC2)C2CC(=O)NC2=O)ccc1C` (configuration not stated): the figures for the Percent Effect in experiment [1] and in experiment [2] were -3.91% and 3.11%, respectively.
As to `CN(C)c1cc(C(=O)N2CCCN(Cc3cscn3)CC2)ccn1`, the Percent Effect in experiment [1] is -2.62%; in experiment [2], -13.1%.
Take `Clc1ccccc1CN1CCc2nc(C3CCCCN3)ncc2C1` (configuration not stated): the Percent Effect in experiment [1] is 1.4%; in experiment [2] it was -35.9%.
In the case of `Cc1ccc(-n2nnc(C(=O)NS(C)(=O)=O)c2C2CC2)cc1`, the Percent Effect was 0.379% in experiment [1] and -7.97% in experiment [2].
Consider `O=C1N(c2cccc(Cl)c2)Cc2nc(=O)n(Cc3cccc(F)c3)n21`, for which the Percent Effect in experiment [1] was 6.56%; in experiment [2], -11.3%.
For `O=C1[C@H]2CN(CC3CC3)C[C@H]2CN1Cc1cccc(F)c1`, the values for the Percent Effect in experiment [1] and in experiment [2] were 1.33% and -1.04%, respectively.
Taken in the same sequence, the figures for `O=C(CCNc1ncccn1)NCCc1ccn(-c2ccccc2)n1` were -3.01% and -46.2%.
On to `COCCN1CCCN(C(=O)NC(C)Cn2cccn2)CC1` (configuration not stated), for which the Percent Effect is 1.3% in experiment [1] and -9.78% in experiment [2].
On the same counts, the results for `COc1ccccc1CC(=O)NS(C)(=O)=O` are -7.77% and 0.472%.
On the same counts, the results for `CC1(NC(=O)Cc2csc(C(C)(C)C)n2)CCS(=O)(=O)C1` (configuration not stated) are -6.9% and -10.1%.
Take `COCCN1C[C@@H](C)[C@@]2(COCCN(C(=O)Cc3ccccc3)C2)C1`: the values for the Percent Effect in experiment [1] and in experiment [2] were 1.75% and -6.45%, respectively.
In the case of `CCN1CCCN(C(=O)c2cnc(OC(C)C)c(Cl)c2)CC1`, the Percent Effect in experiment [1] is -0.365%; in experiment [2], -50.8%.
As for `c1cc(CNCc2ccnc(N3CCOCC3)c2)c2c(c1)OCCO2`, the Percent Effect in experiment [1] is 1.9%; in experiment [2] it was -11.8%.
As to `Cc1cnn(CC2CN(Cc3nc(N)c4ccccc4n3)CCO2)c1` (configuration not stated), the Percent Effect stood at 3.58% in experiment [1] and 20.2% in experiment [2].
Taken in the same sequence, the figures for `Cc1cnn(CC2CN(Cc3nnc(-c4occc4C)o3)CCO2)c1` (configuration not stated) were 2.04% and 12.3%.
Consider `Cc1ncnc2c1CCN(c1cc(C(F)(F)F)ncn1)CC2`, for which the Percent Effect in experiment [1] amounted to 3.84%; in experiment [2], 6.49%.
On the same counts, the results for `CS(=O)(=O)N1CCCC12CCCN(S(=O)(=O)c1ccc(F)cc1)C2` (configuration not stated) are -6.05% and 7.82%.
Taken in the same sequence, the figures for `O=c1ccc(-c2cccs2)nn1CN1CCN(Cc2ccccc2)CC1` were -1.1% and 9.12%.
Taken in the same sequence, the figures for `CCc1ccc(C(=O)N2CCC(c3nncn3CC)CC2)cc1` were -2.16% and 7.54%.
In the case of `CC(C)(C)c1n[nH]c(C2CN(C(=O)CCC3CC3)CCO2)n1` (configuration not stated), the Percent Effect in experiment [1] was -3.75%; in experiment [2] it was 11.1%.
As to `CNC(=O)C1CCC(NC(=O)N(C)Cc2c(C)noc2C)CC1` (configuration not stated), the Percent Effect in experiment [1] is -3.01%; in experiment [2] it was 14.3%.
On the same counts, the results for `N#Cc1ccc(CN2CCN(C(=O)C3CCC3)[C@@H]3CS(=O)(=O)C[C@@H]32)cc1` are -2.41% and -34.5%.
Taken in the same sequence, the figures for `O=C1NCCN1C1CCN(Cc2ccccn2)CC1` were -1.42% and -6.38%.
Take `COC(=O)C(c1cc(F)ccc1F)N(C)C(=O)c1csnn1` (configuration not stated): the results for the Percent Effect in experiment [1] and in experiment [2] were 3.92% and -19.1%, respectively.
With `CN1CCc2onc(CNc3ncccn3)c2C1`, the figures for the Percent Effect in experiment [1] and in experiment [2] were 6.7% and -1.52%, respectively.

Source of the values: ChEMBL document CHEMBL3988442, “University of Dundee, Small-Polar-MMV Screening Library” (2021).
